This passage reports growth results from PubChem BioAssay (NCI).

Some test systems named below: T-47D breast; BT-549 breast; MDA-MB-435 melanoma; SW-620 colon; MCF7 breast; HCT-116 colon; HCC-2998 colon; KM12 colon.
Common to all, as to assay: NCI-60 one-dose screen, 48 h (100 = growth as untreated, 0 = no growth, -100 = all killed)
Common to all, as to settings: 10 µM unless noted

Compounds without any hit were thinned out: in the full panel of roughly 83,000, 20% have a hit.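 Treatment: one concentration, 48 hours, 96-well format. Scoring: percent growth, with anything below 10 considered active.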 A number with no mark means an inactive call. The source made the active and inactive calls.

`Cc1ncc(C(=O)Nc2ccc(CN3CCN(C)CC3)c(C(F)(F)F)c2)cc1C#Cc1ccc(N)nc1`: the growth with T-47D breast was 18.6%; in the assay on BT-549 breast, 15.3%; with MDA-MB-435 melanoma, -59% (active); in the assay with SW-620 colon, -2.48% (active); with MCF7 breast it was 4.46% (active); in the assay with HCT-116 colon, -31.3% (active). For the same compound, the results for the growth in the assay on HCC-2998 colon and with KM12 colon were 25.5% and 2.86% (active), respectively.

As to `CNCCCNc1nc2ccccc2c2c(=O)c3cc(F)ccc3sc12`, the growth was 22.4% in the assay on T-47D breast; 86.7% in the assay on BT-549 breast; -85.3% (active) with MDA-MB-435 melanoma; -71.4% (active) in the assay with SW-620 colon; -44.8% (active) with MCF7 breast; -67% (active) with HCT-116 colon. Moreover, the growth with HCC-2998 colon is -88.3% (active); in the assay with KM12 colon, -44.4% (active).

As for `O=c1n(Cc2ccc3ccccc3c2)ccn1Cc1ccc2ccccc2c1`, the growth with T-47D breast is 55.5%; in the assay on BT-549 breast it was 92.4%; in the assay on MDA-MB-435 melanoma it was 107%; with SW-620 colon, 102%; in the assay on MCF7 breast, 97.6%; in the assay on HCT-116 colon, 70.6%. Besides, the growth with HCC-2998 colon is 103%; in the assay with KM12 colon, 96.4%.

Take `CCN(CC)c1ccc(C2=NN(C(C)=O)C(c3cc(OC)c(OC)c(OC)c3)C2)cc1` (stereo not drawn): the growth with T-47D breast is 47.2%; in the assay on BT-549 breast it was -36.3% (active); in the assay with MDA-MB-435 melanoma it was -53% (active); in the assay with SW-620 colon it was 22.3%; with MCF7 breast it was 27%; in the assay on HCT-116 colon, 6.95% (active). For the same compound, the growth was -6.47% (active) with HCC-2998 colon and -17% (active) in the assay with KM12 colon.

As to `O=C(Nc1ccc(Br)cc1F)c1cc(Br)ccc1O`, the growth in the assay with T-47D breast is -5.16% (active); with BT-549 breast, -6.02% (active); in the assay on MDA-MB-435 melanoma it was 3.11% (active); in the assay on SW-620 colon, 8.55% (active); with MCF7 breast, 6% (active); in the assay on HCT-116 colon, 5.39% (active). Also, the values for the growth with HCC-2998 colon and with KM12 colon were 12.4% and 3.17% (active), respectively.

As for `CC1Cc2ccccc2N1NC(=O)c1ccc(Cl)c(S(N)(=O)=O)c1` (stereo not drawn), the growth in the assay with T-47D breast was 100%; with BT-549 breast it was 92.1%; in the assay on MDA-MB-435 melanoma, 102%; in the assay with SW-620 colon, 105%; in the assay with MCF7 breast it was 92.2%; with HCT-116 colon it was 98.2%. For the same compound, the growth was 96% with HCC-2998 colon and 107% with KM12 colon.

On to `CCOC(=O)Cn1c(=O)c2c(c3ccccc3n2C)n2nnc(-c3ccccc3)c12`, for which the growth with T-47D breast is 104%; with BT-549 breast it was 114%; in the assay with MDA-MB-435 melanoma, 113%; in the assay on SW-620 colon, 109%; in the assay on MCF7 breast, 75.1%; with HCT-116 colon, 90%. The growth in the assay with HCC-2998 colon is 109%; in the assay with KM12 colon it was 104%.

As to `CC1(C)C2CC1C1(/C=N\Nc3ccccc3)C(C2)C(C#N)(C#N)C1(C#N)C#N` (stereo not drawn), the growth with T-47D breast is 72.6%; in the assay on BT-549 breast it was 107%; in the assay with MDA-MB-435 melanoma, 104%; with SW-620 colon, 101%; with MCF7 breast, 94.8%; with HCT-116 colon it was 83.9%. The growth with HCC-2998 colon was 94.6%; with KM12 colon, 81.3%.

Regarding `C=CCNc1ccc2c3c(cccc13)C(=O)N(N1C(=O)c3cccc4cccc(c34)C1=O)C2=O`, the growth with T-47D breast is 96.5%; in the assay on BT-549 breast, 105%; with MDA-MB-435 melanoma it was 101%; in the assay with SW-620 colon, 108%; in the assay with MCF7 breast, 87.4%; in the assay with HCT-116 colon it was 99.6%. The growth is 107% in the assay on HCC-2998 colon and 105% in the assay with KM12 colon.

In the case of `CCCCC[C@H](O)C/C=C1/C(=O)C=C[C@@H]1C/C=C\CCCC(=O)O`, the growth is 50.4% in the assay on T-47D breast; 54.5% in the assay on BT-549 breast; 36.9% in the assay with MDA-MB-435 melanoma; 51.9% with SW-620 colon; 19% with MCF7 breast; 44.5% in the assay on HCT-116 colon. In addition, the growth was 76.5% in the assay on HCC-2998 colon and 50.9% with KM12 colon.

Consider `COc1cccc(OC)c1C(=O)N[C@@H]1C(=O)N2[C@@H]1SC(C)(C)[C@@H]2C(=O)O`, for which the growth in the assay on T-47D breast was 98.3%; with BT-549 breast, 95.4%; with MDA-MB-435 melanoma, 105%; in the assay with SW-620 colon, 107%; in the assay on MCF7 breast, 98%; in the assay on HCT-116 colon, 97.9%. In addition, the growth was 105% in the assay on HCC-2998 colon and 107% in the assay with KM12 colon.

`CC(C)(C)NC(=O)C(OC(=O)c1cccc(Cl)c1)c1ccc(Cl)cc1` (stereo not drawn): the growth is 96.8% in the assay on T-47D breast; 82.9% with BT-549 breast; 107% with MDA-MB-435 melanoma; 103% in the assay with SW-620 colon; 95.8% with MCF7 breast; 74.7% with HCT-116 colon. Besides, the growth in the assay with HCC-2998 colon was 107%; with KM12 colon, 100%.

For the compound `O=[N+]([O-])c1ccccc1NCSc1ccc(Cl)cc1`, the growth was 93.3% in the assay on T-47D breast; 69.2% in the assay on BT-549 breast; 93.8% in the assay with MDA-MB-435 melanoma; 101% in the assay on SW-620 colon; 91.9% in the assay with MCF7 breast; 83.8% with HCT-116 colon. For the same compound, the growth with HCC-2998 colon is 84.3%; in the assay with KM12 colon, 79.2%.

Consider `COc1cc(CCC[P+](c2ccccc2)(c2ccccc2)c2ccccc2)c(OC)c(OC)c1OC`, for which the growth is 63.5% in the assay with T-47D breast; 72.9% in the assay on BT-549 breast; 0.374% (active) in the assay on MDA-MB-435 melanoma; 82.6% with SW-620 colon; 39% in the assay on MCF7 breast; 61.9% with HCT-116 colon. The values for the growth in the assay with HCC-2998 colon and in the assay on KM12 colon were 100% and 75.9%, respectively.

With `Fc1cc(-c2nnc3n2NC(=Nc2ccc(Cl)cc2)CS3)c(Cl)cc1Cl`, the growth was 79.2% in the assay on T-47D breast; 94.7% in the assay with BT-549 breast; 64.2% in the assay on MDA-MB-435 melanoma; 95.7% in the assay with SW-620 colon; 86.9% with MCF7 breast; 91.3% in the assay with HCT-116 colon. Further, the results for the growth in the assay with HCC-2998 colon and with KM12 colon were 75.3% and 60.5%, respectively.

Take `CSc1nc2ccc(C)cc2cc1/C=N/O`: the growth in the assay with T-47D breast is 71%; with BT-549 breast it was 73.2%; with MDA-MB-435 melanoma, 91.5%; in the assay with SW-620 colon, 85.6%; in the assay on MCF7 breast, 86.3%; with HCT-116 colon, 81.1%. Also, the growth with HCC-2998 colon was 96.6%; in the assay with KM12 colon, 93.7%.
